# Compound activity as filed in PubChem.
# AmpC inh detg: inhibitors of E. coli AmpC beta-lactamase with detergent | AmpC hydrolysis of nitrocefin, absorbance 480 nm, 0.01% Triton | Potency, µM (top dose mostly 114 µM), for inactives: at the highest dose activity change, negative = inhibition, actives largely listed as inhibitors | 370,000 tested, 0.041% active | AID 485294;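 further: 0% = no-compound wells and -100% = no-enzyme wells; nearly all actives have a fitted effect of over 25% in size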
# Target sequence (P00811 whole entry, looked up): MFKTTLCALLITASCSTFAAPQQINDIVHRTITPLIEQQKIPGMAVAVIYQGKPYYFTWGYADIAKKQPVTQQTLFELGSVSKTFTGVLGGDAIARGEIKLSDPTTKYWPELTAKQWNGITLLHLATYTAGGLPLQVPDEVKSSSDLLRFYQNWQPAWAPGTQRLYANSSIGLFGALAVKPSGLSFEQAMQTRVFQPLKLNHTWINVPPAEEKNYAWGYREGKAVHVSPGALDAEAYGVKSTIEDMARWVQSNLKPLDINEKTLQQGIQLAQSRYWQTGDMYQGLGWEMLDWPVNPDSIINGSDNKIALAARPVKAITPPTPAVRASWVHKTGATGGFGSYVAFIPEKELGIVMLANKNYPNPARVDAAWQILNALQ
#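 AmpC (5.3 nM in the dispensed reagent) in 20 mM phosphate pH 7.0 with 0.01% (detergent screen) or 0.0001% Triton X-100 was preincubated with compounds for 15 min at room temperature. Nitrocefin was then added from an 800 uM solution, and hydrolysis was followed at 480 nm.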
# AmpC no deterg: blocks E. coli AmpC beta-lactamase in detergent-free assay; AID 485341; P00811; AmpC nitrocefin hydrolysis, absorbance 480 nm, 0.0001% Triton; Potency, µM (top dose mostly 57.1 µM), without a hit: at the highest dose activity change, negative = inhibition, most hits filed as inhibitors; 330,000 tested, 0.52% active;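 further: plate controls were no compound for no effect and no enzyme for full effect; nearly all actives have a fitted effect of over 20% in size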
#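 AmpC (5.3 nM in the dispensed reagent) in 20 mM phosphate pH 7.0 with 0.01% (detergent screen) or 0.0001% Triton X-100 was preincubated with compounds for 15 min at room temperature. Nitrocefin was then added from an 800 uM solution, and hydrolysis was followed at 480 nm.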
# Sm TGR block: inhibitors of Schistosoma mansoni thioredoxin glutathione reductase. purified TGR, DTNB reduction, TNB absorbance 405 nm. Potency, µM (doses to about 114 µM), for inactives: at the top dose activity change, negative = inhibition, hits mostly inhibitors. 360,000 tested, 3% active. AID 485364; further: on the % scale 0 is the no-effect control and ±100 the full control effect; nearly all actives have a fitted effect of over 60% in size
#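 TGR 20 nM + NADPH 100 uM (dispensed conc.), cpd preinc 15 min RT; start with NADPH (500 uM addition) then DTNB (15 mM addition). Kinetic TNB absorbance, 405 nm filter. Four-parameter Hill fit across titration.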
# SARS PLpro yeast: SARS-CoV PLP inhibition in yeast | S. cerevisiae expressing SARS-CoV PLpro, growth rescue | Potency, µM (titrated, usually from 32.9 µM), inactives show at the top dose activity, positive = growth rescue, usual class: activators | 330,000 tested, 0.19% active; calls by dose curve; further: 0% is about no effect; nearly all actives have a fitted effect of over 55% in size
# Pf growth 96h: inhibits malaria parasite growth, 96 h | Potency, µM (doses to about 28.7 µM), for the others: top-dose activity change, negative = inhibition, usual class: inhibitors | 320,000 tested, 6.9% active | AID 504834 | P. falciparum luciferase reporter growth, 96 h; further: on the % scale 0 is the no-effect control and ±100 the full control effect
#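 96 h incubation, 37 C, 5% CO2, of luciferase-reporter P. falciparum-infected RBCs (2% hematocrit, 0.05% parasitemia final) with test compounds; endpoint luminescence.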
# Pf growth 48h: inhibits P. falciparum growth in the first generation, 48 h. Potency, µM (doses to about 28.7 µM), for the others: top-dose activity change, negative = inhibition, actives largely listed as inhibitors. AID 504832. P. falciparum luciferase growth in erythrocytes, 48 h. 310,000 tested, 5.9% active; further: on the % scale 0 is the no-effect control and ±100 the full control effect
#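 Luciferase-expressing parasites in RBCs, 2% Hct / 0.1% parasitemia final; RPMI 1640 + 0.5% Albumax; 37 C, 5% CO2, one generation; luminescence read-out, lower signal = inhibition.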
# * hit, by the source's call; ? = inconclusive; · = no result shown; [ ] = dose if it differs, or a comment. Hits are enriched below; roughly 12% of the tested compounds scored in any of these assays. Unless noted, the call rests on the fitted dose curve; in most records, active means well fitted curve in the direction sought with a large enough effect; inconclusive means small, poorly fitted or top-dose-only effect, or another doubt; inactive means no such curve, though single readings can be large; an effect the other way counts as inactive or inconclusive. Potency means the concentration at half of the fitted maximal effect.
SMILES,AmpC inh detg,AmpC no deterg,Sm TGR block,SARS PLpro yeast,Pf growth 96h,Pf growth 48h
CCOC(=O)[C@@H]1[C@H]2COc3cc(OC)ccc3[C@H]2N2C(=O)N(c3ccc(C)cc3)C(=O)[C@]12C,·,35.0%,·,9.1%,·,·
Oc1ccc(/C=N/Nc2nc(-c3ccc(Cl)cc3)cc(C(F)(F)F)n2)cc1,-9.0%,15.8µM*,2.6%,-7.1%,?,?
CC(=O)c1cccc(NC(=O)c2ccc(CN3CCc4ccccc4C3)cc2)c1,3.6%,-7.1%,-21.2%,27.3%,?,14.7µM*
CN(C)CCNC(=O)c1c(CSc2ccccc2)noc1C(=O)NCc1ccccc1,1.6%,60.2%,17.5%,0.2%,9.28µM*,?
CCOC(=O)c1ccc(-n2c(CN(CC)CC)nc3ccc([N+](=O)[O-])cc3c2=O)cc1,-0.6%,-49.7%,11.2µM*,-1.6%,?,?
CCCc1nc(SCC(=O)N2CCOCC2)c2c(C)c(C)sc2n1,-14.0%,64.8%,0.3%,-4.2%,-1.1%,-5.0%
COc1ccc(C(=O)Nc2ccc(-n3nncc3-c3ccc(OC)c(OC)c3)cc2)cc1,-6.0%,·,-6.7%,·,·,·
Cn1c(=O)c(C(=O)CSc2nnc(Nc3ccccc3)s2)c(N)n(Cc2ccccc2)c1=O,-12.0%,-21.6%,-8.0%,3.2%,·,?
Cc1cc(C)cc(-n2ccnc(NCc3ccc(F)cc3)c2=O)c1,-2.5%,·,1.5%,·,·,·
Cc1ccc(NC(=O)c2cccc(OCc3c(C)noc3C)c2)cc1,-7.1%,-12.5%,0.0%,-4.5%,1.9%,·
CNC(=S)N1CCN(C(=O)C2CCCO2)CC1 (configuration not stated),?,-12.7%,7.8%,-6.4%,-15.8%,7.4%
COc1cc(CNC2CCCCCC2)cc(OC)c1OC,-1.0%,·,8.4%,·,6.0%,?
O=C(OCC(=O)N1CCOCC1)c1ccc(Cl)cc1[N+](=O)[O-],?,-0.4%,-4.0%,2.0%,21.0%,6.3%
O=C(Nc1ccccc1N1CCCCC1)c1cccc([N+](=O)[O-])c1,-13.2%,-14.7%,7.4%,-2.6%,?,-9.3%
Cc1ccc(C(c2nnnn2C2CCCCC2)N2CCc3ccccc32)cc1 (configuration not stated),?,-59.2%,-1.3%,-39.4%,?,11.7µM*
CCOC(=O)c1c(C2CCN(C(=O)OCC)CC2)nc2ccccn12,-16.1%,67.0%,-4.0%,-6.1%,5.22µM*,·
COC(=O)C/C=C/[C@@H](C)[C@@H](/C=N/OC[C@@H](C)[C@H](OCc1ccccc1)C(C)C)NS(=O)(=O)c1ccc(C)cc1,?,28.2µM*,-17.6%,0.9%,9.28µM*,13.1µM*
COc1ccc(S(=O)(=O)N2CCCCC2)cc1NC(=O)c1c(F)cccc1Cl,0.0%,14.0%,-4.3%,7.3%,2.94µM*,8.28µM*
CNc1ccc(Br)cc(C(=O)/C=C/c2ccc(OC)cc2OC)c1=O,?,?,?,-29.4%,?,?
COc1ccc(NC(=O)CCSc2ccc3ccccc3n2)cc1,?,-19.4%,-0.3%,-0.1%,79.7%,15.2%
CCOC(=O)c1ccc(NC(=O)CC2C(=O)N(c3ccc(F)cc3)C(=O)N2Cc2ccc(C)cc2)cc1 (configuration not stated),-13.7%,·,-15.1%,·,·,·
Cn1cc(C(=O)NCCN2CCN(c3cccc(Cl)c3)CC2)c2c3ccccc3n(C)c2c1=O,?,0.9%,-8.9%,4.4%,?,1.04µM*
COc1ccc(-c2ccc(/C=N/NC(=O)Cc3nnc(N)s3)o2)cc1Cl,-9.2%,-36.9%,56.2µM*,0.4%,2.4%,?
CCOC(=O)CSCC(=O)N1N=C(c2cccs2)CC1c1ccc(F)cc1 (configuration not stated),-1.7%,-10.7%,?,-4.7%,?,14.8%
O=C(Cn1cnc([N+](=O)[O-])c1)c1ccc(Cl)cc1,-11.9%,-31.1%,-8.4%,-1.0%,67.5%,25.5%
SMILES,AmpC inh detg,AmpC no deterg,Sm TGR block,SARS PLpro yeast,Pf growth 96h,Pf growth 48h
N#CC1(NC(=O)COC(=O)c2cc(O)c3ccccc3c2O)CCCCC1,-15.1%,-40.1%,22.4µM*,1.6%,11.7µM*,?
CCN(CC)S(=O)(=O)c1ccc(OCC2CCCCO2)c([N+](=O)[O-])c1 (configuration not stated),-6.6%,28.6%,-7.1%,-0.5%,?,?
COc1ccc(N2C(=O)CC(Sc3ncn[nH]3)C2=O)c(OC)c1 (configuration not stated),?,75.5%,0.282µM*,-29.4%,3.0%,-14.2%
Cc1[nH]c(=O)[nH]c(=O)c1S(=O)(=O)N1CCC(C(=O)NC(C)c2ccccc2)CC1 (configuration not stated),?,-4.7%,-2.4%,-48.6%,4.15µM*,-3.8%
Cc1ccc(Cn2nnc3c(=O)[nH]c(C4CCN(S(=O)(=O)c5ccc(C)cc5)CC4)nc32)cc1,?,-4.0%,-1.3%,-0.9%,-12.5%,·
CC1CN(c2nc(-c3ccc(Br)cc3)nnc2-c2ccccc2)CC(C)N1 (configuration not stated),-0.8%,40.2%,12.2%,2.9%,8.28µM*,?
Cc1ccc(C(=O)N2CCCC(C(=O)c3ccc(Oc4ccccc4)cc3)C2)cn1 (configuration not stated),6.7%,197.9%,3.2%,-2.4%,8.28µM*,-15.4%
CCN(CC)CC(=O)c1c(N)n(Cc2ccccc2)c(=O)n(C)c1=O,-10.5%,-28.3%[11.4 µM],1.0%,0.3%,19.0%,-3.8%
Cn1c(SCc2cccc(F)c2)nnc1-c1cnccn1,-0.4%,-1.8%,-1.7%,0.1%,-0.3%,18.8%
COc1ccc(C(=O)/C=C2/c3ccccc3CC(C)(C)N2C)cc1OC,?,106.4%,-22.4%,1.1%,11.7µM*,-4.3%
O=C(O)c1cc(-c2ccc(/C=N/NC(=S)Nc3ccccc3)o2)ccc1Cl,-2.5%,-41.2%,·,1.4%,50.4%,24.1%
CCCc1cc(NCCCN(C)C)n2c(nc3ccccc32)c1C#N,-5.5%,0.8%,39.8µM*,-2.1%,-24.1%,?
O=[N+]([O-])c1cc(Br)cc(C=Nc2ccc3c(c2)OCO3)c1O,-0.3%,-43.0%,17.8µM*,-5.0%,16.6%,-18.3%
COc1ccccc1OCC(=O)Nc1c2c(nn1-c1ccccc1)CS(=O)(=O)C2,-7.3%,-20.6%,-21.2%,7.7%,2.5%,4.1%
Cn1c(NC(=O)CCC2CCCCC2)cc(=O)n(C)c1=O,-8.4%,25.9%,-20.9%,-4.5%,?,·
Cc1ccc(NC(=O)CSc2ccc(-c3ccco3)nn2)c(C)c1,-9.2%,-32.5%,28.2µM*,0.2%,0.4%,6.7%
Cc1ccc(C)c(S(=O)(=O)N2CCN(C(=O)c3ccccn3)CC2)c1,-0.9%,-11.6%,?,-11.9%,-20.5%,-11.5%
